Measurements reported in ChEMBL document CHEMBL3988442, “University of Dundee, Small-Polar-MMV Screening Library” (2021).
About 900 (1.7%) of roughly 53,000 compounds showed an effect of 50% or more. Only a selection was taken, and strong results are over-represented in it overall.

test system: Mycobacterium tuberculosis; experiment: Cornell - Phenotypic assay to identify agents that inhibit growth of Mycobacterium tuberculosis; type: functional; design: scale not given: direction of the effect not stated beside the values; conditions: 10 mM as filed; unlikely as a test dose

Question: For `O=C(Nc1ccccc1)c1ccc(NCc2ccccc2CO)nn1`, which “Percent Effect” value is on record?
Answer: 16.95%

Question: For `CN(C)c1nccc(N2CCO[C@H]3CN(Cc4ccsc4)C[C@H]32)n1.O=C(O)C(F)(F)F`, which “Percent Effect” value is on record?
Answer: 57.1%

Question: With `Cc1nc(Nc2cnccn2)cc(C2CCN(CCO)C2)n1.O=CO` (centres undefined) as the compound, how does the “Percent Effect” value read?
Answer: -24.26%

Question: For `CN(Cc1ncc[nH]1)c1nc(-c2ccccn2)nc2c1CCNCC2`, which “Percent Effect” value is on record?
Answer: 56.27%

Question: With `CSCCCN1CCN(c2ccc(Cl)cn2)CC1` as the compound, how does the “Percent Effect” value read?
Answer: 62.54%

Question: For `CC(C)N(C(=O)Cn1nc2n(c1=O)CCCCC2)C1CCC1`, which “Percent Effect” value is on record?
Answer: 0.8005%

Question: `CCc1noc(CNc2ccc(C(=O)N3CCCC3)cc2C)n1` was tested. Which “Percent Effect” value did it give?
Answer: -69.23%

Question: Which “Percent Effect” value does the source give for `CNC(=O)C1(C)CN(c2nnc(C)c3ccccc23)CCO1` (centres undefined) here?
Answer: 14%

Question: How did the “Percent Effect” value turn out when `O=C(NCCc1c[nH]c2ccc(F)cc12)C1(n2cnnn2)CCCCC1` was run?
Answer: 65.5%

Question: How did the “Percent Effect” value turn out when `CCOc1ccc(Cc2c(O)nc(SC)n(-c3ccccc3)c2=O)cc1` was run?
Answer: 8.957%

Question: With `Cc1cc(C(C)(O)CNC(=O)C2(C)CCCC2)c(C)o1` (centres undefined) as the compound, how does the “Percent Effect” value read?
Answer: 32.83%

Question: Which “Percent Effect” value does the source give for `COc1cccc(CN2CCCCCC2c2cccs2)c1O` (centres undefined) here?
Answer: 38.44%

Question: Which “Percent Effect” value does the source give for `c1cc2c(cc1CN1CCN(Cc3noc(C4CC4)n3)CC1)OCO2` here?
Answer: 10.54%

Question: `CCC(O)c1nc2c([nH]1)CC(C)(C)CNC2=O` (centres undefined) was tested. Which “Percent Effect” value did it give?
Answer: -22.87%

Question: With `COc1ccccc1CNC(=O)C1=NN(c2ccc(C)cc2)C(=O)CN1` as the compound, how does the “Percent Effect” value read?
Answer: 59.16%

Question: For `Cc1noc(C)c1CNC(=O)Nc1ccc(N2CCOC2=O)cc1`, which “Percent Effect” value is on record?
Answer: -58.42%

Question: `Nc1ncc(-c2ccc(F)cc2)c(C2CCCNC2)n1` (centres undefined) was tested. Which “Percent Effect” value did it give?
Answer: 2.627%

Question: How did the “Percent Effect” value turn out when `CN(CCS(=O)(=O)c1cc(Cl)ccc1Cl)CC(=O)Nc1ccc(F)cc1` was run?
Answer: 110.1%

Question: Which “Percent Effect” value does the source give for `CCS(=O)(=O)NCC(=O)NC(c1cc(C)sc1C)C(C)C` (centres undefined) here?
Answer: 24.3%

Question: With `CC(C)NC(=O)Cn1ccc2c(Cl)cccc21` as the compound, how does the “Percent Effect” value read?
Answer: 18.88%

Question: Which “Percent Effect” value does the source give for `O=C(Nc1ccnn1C1CCCC1)c1ccc(NC2CC2)nc1` here?
Answer: 16.19%

Question: With `CN1C(=O)[C@H](OC(N)=O)[C@@H](C(=O)Nc2ccccc2)C12CCNCC2` as the compound, how does the “Percent Effect” value read?
Answer: -56.88%

Question: With `Cc1cnc(-c2nc(NC3CCCC3)ncc2-c2onc(C)c2C)cn1` as the compound, how does the “Percent Effect” value read?
Answer: 7.273%

Question: How did the “Percent Effect” value turn out when `Nc1no[n+]([O-])c1C(=O)NCc1ccccn1` was run?
Answer: -59.59%

Question: For `Cc1cnc(NS(=O)(=O)c2ccccc2)s1`, which “Percent Effect” value is on record?
Answer: 18.01%

Question: For `CN(CCS(=O)(=O)c1cc(Cl)ccc1Cl)CC(=O)Nc1cccc(F)c1`, which “Percent Effect” value is on record?
Answer: 108.9%

Question: How did the “Percent Effect” value turn out when `CC(Nc1nc2c(cnn2C)c(=O)[nH]1)c1ccc(F)cc1` (centres undefined) was run?
Answer: 46.54%

Question: With `Cc1cccc(CN2C[C@@H]3COC[C@]3(CNC(=O)C3CCC3)C2)c1.O=C(O)C(F)(F)F` as the compound, how does the “Percent Effect” value read?
Answer: 0.1331%

Question: With `OC1CCN(Cc2cc3c(cc2Br)OCCO3)CC1` as the compound, how does the “Percent Effect” value read?
Answer: 5.885%

Question: How did the “Percent Effect” value turn out when `COCc1cc(CNCc2c(C)n(CC(C)C)c3ccccc23)n[nH]1` was run?
Answer: 48.01%

Question: With `Cc1nn(C)cc1NC(=O)CC1CCN(CCc2ccccc2)CC1` as the compound, how does the “Percent Effect” value read?
Answer: 6.464%

Question: Which “Percent Effect” value does the source give for `CCc1n[nH]c(C(=O)NCCn2nccc2C)c1C` here?
Answer: -14.26%

Question: `CCC(C)Oc1ccc(CNCCNC(C)=O)cc1OC` (centres undefined) was tested. Which “Percent Effect” value did it give?
Answer: -42.04%

Question: Which “Percent Effect” value does the source give for `CC(=O)c1cccc(NC(=O)Cn2cc(I)cn2)c1` here?
Answer: 18.59%

Question: How did the “Percent Effect” value turn out when `CNC(=O)C1CCCN(C(=O)c2cncs2)C1` (centres undefined) was run?
Answer: 43.16%

Question: Which “Percent Effect” value does the source give for `COCC1CN(Cc2ccccn2)Cc2cn(C)nc21.O=C(O)C(F)(F)F.O=C(O)C(F)(F)F.O=C(O)C(F)(F)F` (centres undefined) here?
Answer: 31.55%

Question: With `O=C(CCn1ccc2ccc(Cl)cc21)NCc1ccc(C(=O)O)cc1` as the compound, how does the “Percent Effect” value read?
Answer: 28.36%

Question: `O=S(=O)(NCCNc1ccc(-n2cccc2)nn1)c1ccccc1` was tested. Which “Percent Effect” value did it give?
Answer: 105.3%

Question: For `CCS(=O)(=O)N1CC(c2nc(-c3ccsc3)no2)C1`, which “Percent Effect” value is on record?
Answer: -31.96%

Question: How did the “Percent Effect” value turn out when `CCN(C)C(=O)c1cc(-c2cn(C(C)C)cn2)n2ccccc12` was run?
Answer: -58.24%

Question: For `Cc1noc(Cl)c1CCC(=O)N1CCCCC1Cn1cccn1` (centres undefined), which “Percent Effect” value is on record?
Answer: -3.884%

Question: With `Cc1cc(NC(=O)CN2CCCC2c2noc(C3CC3)n2)n(C)n1` (centres undefined) as the compound, how does the “Percent Effect” value read?
Answer: -35.39%

Question: `Cc1ccc(-c2ccccc2CC2(C(=O)NC(C)C)CCCNC2)cc1` (centres undefined) was tested. Which “Percent Effect” value did it give?
Answer: 60.07%

Question: With `Cc1cc(C)n(CCNCc2cc(-c3ccc(Cl)cc3)c[nH]c2=O)n1` as the compound, how does the “Percent Effect” value read?
Answer: -2.359%

Question: How did the “Percent Effect” value turn out when `CCN1CCN(c2ccc(NC(=O)CC(C)C)c(C)c2)CC1` was run?
Answer: -22.64%

Question: With `CCCc1nnc(N2CCN(c3ccccc3OCC)CC2)o1` as the compound, how does the “Percent Effect” value read?
Answer: 24.59%

Question: With `Cc1cc(CN(C)C(=O)C2CC(=O)N(Cc3cccnc3)C2)on1` (centres undefined) as the compound, how does the “Percent Effect” value read?
Answer: 14.11%

Question: With `O=C(NCCn1ccnc1)N1CCN(Cc2cccs2)CC1` as the compound, how does the “Percent Effect” value read?
Answer: -4.677%

Question: How did the “Percent Effect” value turn out when `CC1=C(C#N)C(=O)NC(=O)/C1=C\c1c(C)nn(-c2ccc(C)cc2)c1O` was run?
Answer: 24.62%

Question: Which “Percent Effect” value does the source give for `CC(C)NC(=O)C1(Cc2ccccc2-c2ccccc2)CCCNC1` (centres undefined) here?
Answer: -4.67%

Question: With `O=S(=O)(Nc1cnc(N2CCOCC2)nc1)c1cccc(F)c1` as the compound, how does the “Percent Effect” value read?
Answer: 17.36%

Question: For `CC(C)CNC(=O)c1cc2c(s1)CCN2S(C)(=O)=O`, which “Percent Effect” value is on record?
Answer: -19.48%

Question: How did the “Percent Effect” value turn out when `O=S(=O)(NCCNc1cc(-n2cccc2)ncn1)c1cccs1` was run?
Answer: 51.47%

Question: How did the “Percent Effect” value turn out when `CC(=O)N1CCCC1c1nc(CN(C)C(=O)C(C)C)cc(N(C)C)n1` (centres undefined) was run?
Answer: 52.18%

Question: Which “Percent Effect” value does the source give for `CN(Cc1cc2cc(F)ccc2[nH]1)C(=O)C1CC(=O)N(C2CCCC2)C1` (centres undefined) here?
Answer: 65.9%

Question: With `O=C1NCC2(CCCN(C(=O)CCn3cnc4ccccc43)CC2)O1` (centres undefined) as the compound, how does the “Percent Effect” value read?
Answer: -0.9742%

Question: With `CCc1nc(C(=O)N(CC)CC(=O)N(C)C)nn1-c1ccccc1Cl` as the compound, how does the “Percent Effect” value read?
Answer: 10.69%

Question: How did the “Percent Effect” value turn out when `CCCOc1ccc(Cl)cc1CNc1ncnc2oc(C)nc12` was run?
Answer: 65.32%

Question: With `Cc1cc(-c2cnc(N3CCC(O)CC3)nc2-c2cccnc2C)on1` as the compound, how does the “Percent Effect” value read?
Answer: -33.62%

Question: How did the “Percent Effect” value turn out when `N#Cc1c(Cl)nsc1NCc1ccc(N2CCC(CO)CC2)cc1` was run?
Answer: 51.2%

Question: With `CSCCC(NC(N)=O)C(=O)NCc1c(C)nn(-c2ccccc2)c1C` (centres undefined) as the compound, how does the “Percent Effect” value read?
Answer: -4.034%

Question: With `O=C(c1ccco1)N1CCC(n2nc(-c3ccco3)ccc2=O)CC1` as the compound, how does the “Percent Effect” value read?
Answer: 11.6%

Question: `Cn1ccnc1CN1CCCN(C(=O)c2cccc(CC#N)c2)CC1` was tested. Which “Percent Effect” value did it give?
Answer: -5.317%

Question: For `Cn1cc(CNC2CCCOc3c(Cl)cccc32)cn1` (centres undefined), which “Percent Effect” value is on record?
Answer: 11.42%

Question: For `CCC/N=c1/c(NC(=O)NCCCOC)c(O)oc2ccccc12`, which “Percent Effect” value is on record?
Answer: -33.59%

Question: Which “Percent Effect” value does the source give for `Cn1ccc(C2CCCCCN2C(=O)c2cccnc2)n1` (centres undefined) here?
Answer: -55.79%

Question: How did the “Percent Effect” value turn out when `c1ccc(COc2ccccc2NC2CCOCC2)nc1` was run?
Answer: 50.88%

Question: For `CNc1nc2c(s1)C(c1cccc(Cl)c1Cl)CC(=O)N2` (centres undefined), which “Percent Effect” value is on record?
Answer: 35.33%

Question: Which “Percent Effect” value does the source give for `Cc1cc(C)c2c(N3CCN(C(=O)N4CCOCC4)CC3)ncnc2n1` here?
Answer: -18.35%
